Source: PubChem BioAssay (several laboratories)
In the library only some 1.5% were active in any assay of this set; here they are far more common.
Bcl-xL primary: inhibitors of human Bcl-xL; AID 2129; hit rate 0.7% among 320,000; Q07817; GST-Bcl-xL / FITC-Bim BH3 peptide fluorescence polarization; inhibition, % at 10.9 µM;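 active = inhibition above the mean of all tested compounds plus 3 SD, cutoff set per campaign, cut at about 30% in these data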;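 note: 0% = DMSO wells and 100% = unlabeled Bim-BH3 peptide competitor; inhibitors lower millipolarization by displacing the labeled peptide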
Target sequence (Q07817 whole entry, looked up): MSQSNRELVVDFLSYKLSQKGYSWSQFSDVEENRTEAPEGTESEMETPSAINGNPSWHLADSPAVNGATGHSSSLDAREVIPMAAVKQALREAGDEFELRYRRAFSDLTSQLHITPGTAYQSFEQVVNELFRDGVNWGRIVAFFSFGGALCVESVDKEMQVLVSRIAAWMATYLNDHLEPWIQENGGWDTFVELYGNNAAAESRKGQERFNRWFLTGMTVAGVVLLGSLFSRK
GLD-1 RNA inh: GLD-1-TGE RNA interaction inhibition (C. elegans); Q17339; purified GLD-1 + fluorescein TGE RNA, fluorescence polarization; inhibition, % at 5.96 µM; hit rate 0.44% among 320,000; AID 2280;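 active = percent inhibition above a per-plate cutoff, the plate mean of test compounds plus 3 SD, cut at about 30% in these data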;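 note: 0% = DMSO wells with GLD-1 and probe and 100% = wells lacking GLD-1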
EBV gp42 inh: blocks Epstein-Barr virus glycoprotein 42 binding; hit rate 0.42% among 220,000; inhibition, % (tested at 21.74 µM); AID 1085; Q1HVG2; Fluorescence polarization binding assay, mP read-out; in the data active = inhibition above about 50%
MEX-5 binding: C. elegans MEX-5 TCR-2 RNA binding activity; activity score (negative = inhibition of binding), % at 10 µM; Q9XUB2; hit rate 0.38% among 300,000; MEX-5/FITC-TCR2 RNA binding, fluorescence polarization; stronger effect = lower value;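 active = inhibition past about -25% in most replicates, and total fluorescence under double the plate's negative control median, limit read from the data; inconclusive = replicates evenly split on the limit, or fluorescence at least double controls; inactive = too little inhibition in most replicates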;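 note: 0% = DMSO and -100% = 5 µM competing unlabeled TCR2 RNA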
Target sequence (Q9XUB2 whole entry, looked up): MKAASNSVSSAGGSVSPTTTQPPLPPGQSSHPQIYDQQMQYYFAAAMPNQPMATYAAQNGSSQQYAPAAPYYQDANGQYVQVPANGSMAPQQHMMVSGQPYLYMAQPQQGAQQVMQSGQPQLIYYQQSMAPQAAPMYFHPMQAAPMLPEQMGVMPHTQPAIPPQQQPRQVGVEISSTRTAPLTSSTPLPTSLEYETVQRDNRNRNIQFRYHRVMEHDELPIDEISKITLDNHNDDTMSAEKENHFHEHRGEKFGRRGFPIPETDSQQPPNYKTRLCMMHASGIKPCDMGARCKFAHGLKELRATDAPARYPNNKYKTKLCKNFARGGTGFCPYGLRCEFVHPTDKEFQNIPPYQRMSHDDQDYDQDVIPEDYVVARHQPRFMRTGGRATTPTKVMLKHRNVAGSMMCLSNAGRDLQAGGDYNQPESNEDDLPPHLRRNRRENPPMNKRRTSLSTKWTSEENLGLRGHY
E coli Lon inh: inhibits E. coli Lon protease | P0A9M0 | purified E. coli Lon protease, fluorescence polarization | inhibition, % at 7.94 µM | hit rate 0.42% among 360,000 | AID 602123; in the data active = inhibition above about 13%, passing the limit was not always enough;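 note: 0% = enzyme with probe and DMSO and 100% = no enzyme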
MCL1-BIM inh: MCL1-BIM-BH3 interaction inhibition (human); Q07820; GST-MCL1 / FITC-Bim-BH3 fluorescence polarization; inhibition, % at 10.9 µM; hit rate 0.68% among 320,000; AID 2057;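 active = inhibition above the mean inhibition of all tested compounds plus 3 SD, set per campaign, cut at about 40% in these data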;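 note: 0% = DMSO wells and 100% = unlabeled Bim-BH3 peptide control; higher means more loss of mP so more displacement of Bim peptide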
BCLXL inh confirm: counter-screen for MCL1 inhibitors: confirmation of human Bcl-xL inhibitors. hit rate 54% among 1,700. shares compounds with MCL1-BIM inh. AID 2166. GST-Bcl-xL / FITC-Bim BH3 peptide FP binding. inhibition, % at 10.9 µM;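 active = inhibition above a cutoff equal to the mean inhibition of all tested compounds plus 3 SD, cut at about 30% in these data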;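 note: 0% = DMSO wells and 100% = unlabeled Bim BH3 control peptide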
MCL1 inh confirm: confirmation of human MCL1 and BIM-BH3 interaction inhibitors | shares compounds with MCL1-BIM inh | GST-MCL1 / FITC-Bim-BH3 fluorescence polarization | inhibition, % at 10.9 µM | hit rate 61% among 1,700 | AID 2168;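 active = inhibition above the average of all tested compounds plus 3 SD, cut at about 40% in these data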;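 note: 0% = DMSO wells and 100% = unlabeled Bim-BH3 control peptide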
* = called active by the depositor; ? = inconclusive; . = no result given; + = active, no number.

SMILES | Bcl-xL primary | GLD-1 RNA inh | EBV gp42 inh | MEX-5 binding | E coli Lon inh | MCL1-BIM inh | BCLXL inh confirm | MCL1 inh confirm
CC1(c2ccc3noc(-c4ccc(F)cc4)c3c2)OCCO1 | 73.9* | 88.8* | 86.2* | -7.5 | 7.7 | 83.3* | 77.8* | 111.3*
COc1ccc2c(c1)c(CC(=O)OCC(=O)O)c(C)n2C(=O)c1ccc(Cl)cc1 | 11.7 | 4.0 | -2.2 | 4.4 | 0.0 | 82.3* | 4.5 | 8.2
CCOc1cccc(C2C(C(=O)c3ccc(C)o3)=C(O)C(=O)N2c2nnc(C)s2)c1 (configuration not stated) | . | . | . | . | -2.9 | . | . | .
O=C(CN1CCN(S(=O)(=O)c2ccccc2)CC1)N1CCCCC1 | -1.6 | 4.3 | . | . | -0.2 | 0.1 | . | .
CC(=O)Nc1ccc(CN(C)c2c(C)nc3ccc(C(=O)N4CCN(c5ccccc5)CC4)cn23)cc1 | . | . | . | . | -2.2 | . | . | .
CNC(=O)c1ccsc1NC(=O)CN1C(=O)CCC1=O | 144.1* | 147.9* | -0.6 | 1.1 | -0.7 | 154.6* | 14.3 | 9.6
NC(=O)c1cccnc1Oc1ccc(Cl)cc1Cl | 1.1 | -2.9 | -1.4 | 2.8 | 4.7 | 54.4* | 5.7 | -1.2
Cc1ccn2cc(-c3ccc(O)c(O)c3)nc2c1 | 24.9 | 2.3 | . | -46.2* | -3.6 | 55.9* | 58.3* | 58.5*
COc1cc2c3nnc(-c4ccc(F)cc4)c-3cn(Cc3cccc(C)c3)c2cc1OC | 96.3* | 49.5* | -7.7 | ? | -60.2 | 99.3* | 84.9* | 90.1*
COc1ccc(CN2C(=O)Cc3c2nc(N)c2c(N)nc(N4CCCCC4)c(C#N)c32)cc1 | 44.5* | 16.1 | 20.7 | -2.5 | . | 65.8* | 5.6 | -4.4
CC(=O)Nc1cccc(C2=CC(c3ccco3)n3ncnc3N2)c1 (configuration not stated) | 115.8* | 68.8* | 130.1* | -87.2* | . | 122.6* | 140.9* | 177.2*
CCCNc1c(F)c(F)c2c(C)c3ccccc3nc2c1F | 114.4* | 83.2* | 133.9* | -28.8* | 59.9* | 125.2* | 106.1* | 122.5*
O=c1cc(-c2ccccc2Cl)oc2cccc(O)c12 | 7.5 | 4.1 | 7.6 | 0.6 | 0.0 | 6.3 | . | .
O=C(Nc1ccc2c(c1)OCO2)c1c[nH]c(=O)n(-c2ccc(F)cc2)c1=O | 7.8 | 1.6 | . | 0.7 | 2.9 | 8.3 | . | .
Cc1ccccc1C(=O)Nc1cc(S(=O)(=O)N2CCOCC2)ccc1N1CCN(C)CC1 | -1.0 | -1.1 | . | . | -13.1 | -0.3 | . | .
NC1=NC(=O)/C(=C\c2ccco2)S1 | 55.1* | 12.2 | 5.5 | -17.5 | -8.9 | 83.8* | 43.5* | 63.8*
N#Cc1ccc(C(=O)OCC(=O)Nc2cccc(S(=O)(=O)NC3=NCCC3)c2)cc1 | . | 2.9 | . | . | 0.4 | . | . | .
COc1c(-c2ccc(O)cc2)oc2cc(O)cc(O)c2c1=O | 8.8 | 4.0 | -16.4 | . | 4.3 | 43.1* | 22.8 | 85.5*
CCOC(=O)c1c(C)[nH]c(O)c1C=Nc1ccc(Cl)cc1 | 6.7 | 5.4 | -18.1 | -6.2 | -86.5 | -4.6 | . | .
CC1(OC(=O)C2CCCC2)C(=O)C=C2C=C(c3ccsc3)N(CCc3ccccn3)C=C2C1=O (configuration not stated) | 48.1* | 36.5* | 9.2 | -6.8 | 19.0* | 55.9* | 13.2 | 17.8
CC(=O)c1sc2nc(-c3cccs3)cc(C(F)(F)F)c2c1N | 63.0* | -4.5 | -94.8 | -30.0* | -20.7 | 68.5* | 73.7* | 83.3*
COc1cc(OC)cc(C(=O)NCCCCc2ccccc2)c1 | -4.0 | 2.5 | . | 3.1 | 3.1 | -1.5 | . | .
CCN(CC)CCNC(=O)c1nn(-c2ccc(Cl)cc2)c2c1CCc1cc(OC)ccc1-2 | . | . | . | . | 9.8 | . | . | .
CCC1(CC)NC(=O)N(CC(=O)NC(=O)NCc2ccccc2)C1=O | -12.0 | 2.7 | . | -1.0 | 5.7 | -20.7 | . | .
CC(C)(C)C(=O)[C@@H]1[C@@H]2C(=O)N(Cc3ccccc3)C(=O)[C@@H]2[C@H]2c3ccccc3C=CN12 | . | . | 37.0 | . | . | . | . | .
SMILES | Bcl-xL primary | GLD-1 RNA inh | EBV gp42 inh | MEX-5 binding | E coli Lon inh | MCL1-BIM inh | BCLXL inh confirm | MCL1 inh confirm
Cc1ccn2cc(-c3cccc(NC(=O)C(C)C)c3)nc2c1 | 3.3 | 3.6 | -11.3 | 0.4 | -0.4 | 1.1 | . | .
Cn1c(C(=O)N2CCOCC2)cc2c(=O)n3ccccc3nc21 | 2.4 | 2.2 | . | 0.9 | 16.7 | 8.4 | . | .
N#Cc1ccccc1OCC(=O)NCC(c1ccc(F)cc1)N1CCOCC1 (configuration not stated) | 3.2 | 5.2 | . | . | -5.9 | 6.3 | . | .
CC(C)NC(=O)CN1C(=O)c2ccccc2S1(=O)=O | 5.5 | 5.7 | 2.9 | 0.4 | 2.1 | + | 6.4 | -3.1
CC(C)N1CC=C2C(C#N)=C(N)C(C#N)(C#N)[C@H](c3ccoc3)[C@H]2C1 | 157.6* | 85.0* | 129.7* | ? | . | 183.2* | 78.4* | 100.1*
CCOc1ccccc1NC(=O)CCNC(=O)C1CCN(S(=O)(=O)c2ccccc2)CC1 | . | . | . | . | 1.1 | . | . | .
O=c1c(-c2ccc([N+](=O)[O-])cc2)coc2c(O)c(O)ccc12 | 26.4 | 2.7 | -2.9 | -9.5 | -2.5 | 45.0* | 43.0* | 63.1*
Cn1cnnc1SCC(=O)Nc1sc2c(c1C(N)=O)CCC2 | 20.0 | -2.3 | 65.4* | -5.1 | -23.2 | 56.4* | 23.7 | 56.0*
COC(=O)c1ccc(NC(=O)CSc2ccccn2)cc1 | -4.5 | 8.8 | -40.8 | -1.1 | -7.5 | -8.0 | . | .
O=C(CSc1ccc(-c2ccco2)nn1)c1ccccc1 | 22.1 | 2.7 | -7.1 | 0.8 | 3.6 | 41.7* | 21.0 | 24.4
O=C(COc1ccccc1C(=O)N/N=C\c1ccc(O)c(O)c1)N/N=C/c1ccc(O)c(O)c1 | 16.3 | 2.8 | 9.4 | -2.2 | 4.8 | 56.3* | 44.2* | 80.7*
O=S(=O)(c1ccccc1)N1N=C(c2ccc(Cl)cc2)CC1c1ccco1 (configuration not stated) | . | . | . | . | 0.1 | . | . | .
O=C(NC1CCCCCC1)c1cc(S(=O)(=O)N2CCCCC2)ccc1N1CCOCC1 | 8.5 | 14.9 | -5.4 | 2.9 | -3.6 | 3.0 | . | .
